Experimental data from PubChem BioAssay AID1159580 (chemical genetic matrix, 2015).
Among all 5,500 compounds or so, about 2,000 (36%) were called active. Roughly 18% stayed inconclusive and do not appear here. Rule as the data show it: active = normalized growth mostly below about 0.91 (no sharp cut-off); inconclusive = no clear call, values can overlap the other calls; inactive = mostly above about 0.92. The list shows a part of the results.

Assay: chemical genetic growth profiling, strain panel (AID 1159580);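 also: tested at 20 µM; growth read once vehicle control cultures reached saturation at 30 °C; 1 = growth at the plate median or of vehicle wells; lower values mean less growth of the strain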
Conditions: growth OD

Measured: normalized growth

O=C(O)c1cc(O)c(O)c(O)c1
active: S. cerevisiae deletion strains, locus YLR039C, strain RIC1, active compounds read low 1.34 [resistant]
inactive: S. cerevisiae deletion strains, locus YJR066W, strain TOR1, active compounds read low 0.929 | S. cerevisiae deletion strains, locus YKL009W, strain mrt4, active compounds read low 1.03 | S. cerevisiae deletion strains, locus YKL068W, active compounds read low 1 | S. cerevisiae deletion strains, locus YKL085W, strain MDH1 (second series), active compounds read low 1.03 | S. cerevisiae deletion strains, locus YKL085W, strain MDH1, active compounds read low 1.03 | S. cerevisiae deletion strains, locus YKL160W, strain elf1, active compounds read low 1.05 | S. cerevisiae deletion strains, locus YKR001C, strain vps1, active compounds read low 1.07 | S. cerevisiae deletion strains, locus YKR026C, strain gcn3, active compounds read low 1.02 | S. cerevisiae deletion strains, locus YKR091W, strain srl3, active compounds read low 1.01 | S. cerevisiae deletion strains, locus YLL001W, strain dnm1, active compounds read low 0.997 | S. cerevisiae deletion strains, locus YLL026W, active compounds read low 1 | S. cerevisiae deletion strains, locus YLL041C, strain sdh2, active compounds read low 1.04 | S. cerevisiae deletion strains, locus YLR027C, strain aat2, active compounds read low 1.04 | S. cerevisiae deletion strains, locus YLR058C, strain SHM2, active compounds read low 1.06 | S. cerevisiae deletion strains, locus YLR102C, strain apc9, active compounds read low 1.02 | S. cerevisiae deletion strains, locus YLR113W, strain HOG1, active compounds read low 0.985 | S. cerevisiae deletion strains, locus YLR221C, strain rsa3, active compounds read low 0.981 | S. cerevisiae deletion strains, locus YLR258W, strain gsy2, active compounds read low 1.05 | S. cerevisiae deletion strains, locus YLR262C, strain YPT6 (second series), active compounds read low 1.03 | S. cerevisiae deletion strains, locus YLR262C, strain YPT6, active compounds read low 1.26 | S. cerevisiae deletion strains, locus YLR268W, strain sec22, active compounds read low 1.04 | S. cerevisiae deletion strains, locus YLR320W, strain mms22, active compounds read low 1.02 | S. cerevisiae deletion strains, locus YLR330W, strain CHS5, active compounds read low 1.03 | S. cerevisiae deletion strains, locus YLR342W, strain FKS1 (second series), active compounds read low 1.05 | S. cerevisiae deletion strains, locus YLR342W, strain FKS1, active compounds read low 1.03 | S. cerevisiae deletion strains, locus YLR357W, strain rsc2, active compounds read low 1.06 | S. cerevisiae deletion strains, locus YLR370C, strain arc18, active compounds read low 1.02 | S. cerevisiae deletion strains, locus YLR371W, strain rom2, active compounds read low 1.05 | S. cerevisiae deletion strains, locus YLR384C, strain iki3, active compounds read low 1.02 | S. cerevisiae deletion strains, locus YLR418C, strain cdc73, active compounds read low 1.11 | S. cerevisiae deletion strains, locus YML016C, strain PPZ1, active compounds read low 1.03 | S. cerevisiae deletion strains, locus YML032C, strain rad52, active compounds read low 1.03 | S. cerevisiae deletion strains, locus YML120C, strain ndi1, active compounds read low 1.01 | S. cerevisiae deletion strains, locus YML124C, strain tub3, active compounds read low 1.02 | S. cerevisiae deletion strains, locus YMR058W, strain fet3, active compounds read low 1.01 | S. cerevisiae deletion strains, locus YMR078C, strain ctf18, active compounds read low 1.03 | S. cerevisiae deletion strains, locus YMR125W, strain sto1, active compounds read low 1.03 | S. cerevisiae deletion strains, locus YMR129W, active compounds read low 1.03 | S. cerevisiae deletion strains, locus YMR205C, strain PFK2, active compounds read low 1.06 | S. cerevisiae deletion strains, locus YMR223W, strain ubp8, active compounds read low 1.02 | S. cerevisiae deletion strains, locus YMR231W, strain pep5, active compounds read low 1.01 | S. cerevisiae deletion strains, locus YMR307W, strain GAS1, active compounds read low 1.24 | S. cerevisiae deletion strains, locus YNL067W, strain RPL9B, active compounds read low 1.02 | S. cerevisiae deletion strains, locus YNL071W, strain lat1, active compounds read low 1.06 | S. cerevisiae deletion strains, locus YNL183C, strain NPR1, active compounds read low 0.933 | S. cerevisiae deletion strains, locus YNL209W, strain ssb2, active compounds read low 1.01 | S. cerevisiae deletion strains, locus YNL233W, strain BNI4, active compounds read low 1.08 | S. cerevisiae deletion strains, locus YNL248C, strain rpa49, active compounds read low 1.08 | S. cerevisiae deletion strains, locus YNL250W, strain rad50, active compounds read low 1.05 | S. cerevisiae deletion strains, locus YNL271C, strain bni1, active compounds read low 1.01 | S. cerevisiae deletion strains, locus YNL298W, strain CLA4, active compounds read low 1.01 | S. cerevisiae deletion strains, locus YNL307C, strain MCK1, active compounds read low 1.03 | S. cerevisiae deletion strains, locus YNL322C, strain KRE1 (second series), active compounds read low 1.03 | S. cerevisiae deletion strains, locus YNR049C, strain mso1, active compounds read low 1.01 | S. cerevisiae deletion strains, locus YNR052C, strain pop2, active compounds read low 1.01 | S. cerevisiae deletion strains, locus YOL006C, strain TOP1, active compounds read low 1.36 | S. cerevisiae deletion strains, locus YOL012C, strain htz1 0.913 | S. cerevisiae deletion strains, locus YOL147C, strain pex11, active compounds read low 1.02 | S. cerevisiae deletion strains, locus YOR001W, strain rrp6, active compounds read low 0.981 | S. cerevisiae deletion strains, locus YOR061W, strain CKA2, active compounds read low 1.04 | S. cerevisiae deletion strains, locus YOR069W, strain VPS5, active compounds read low 1.03 | S. cerevisiae deletion strains, locus YOR070C, strain gyp1, active compounds read low 1.02 | S. cerevisiae deletion strains, locus YOR080W, strain dia2, active compounds read low 1.01 | S. cerevisiae deletion strains, locus YOR083W, strain WHI5, active compounds read low 0.995 | S. cerevisiae deletion strains, locus YOR106W, strain vam3, active compounds read low 1.05 | S. cerevisiae deletion strains, locus YOR136W, strain idh2, active compounds read low 1.02 | S. cerevisiae deletion strains, locus YOR144C, strain elg1, active compounds read low 1.01 | S. cerevisiae deletion strains, locus YOR184W, strain ser1, active compounds read low 1.05 | S. cerevisiae deletion strains, locus YOR231W, strain MKK1, active compounds read low 0.971 | S. cerevisiae deletion strains, locus YOR265W, strain rbl2, active compounds read low 1 | S. cerevisiae deletion strains, locus YOR270C, strain vph1, active compounds read low 1.17 | S. cerevisiae deletion strains, locus YOR290C, strain snf2, active compounds read low 1.05 | S. cerevisiae deletion strains, locus YOR316C, strain cot1, active compounds read low 1.02 | S. cerevisiae deletion strains, locus YPL051W, strain arl3, active compounds read low 1.04 | S. cerevisiae deletion strains, locus YPL055C, strain LGE1, active compounds read low 1.1 | S. cerevisiae deletion strains, locus YPL078C, strain atp4, active compounds read low 1.05 | S. cerevisiae deletion strains, locus YPL106C, strain sse1, active compounds read low 1.06 | S. cerevisiae deletion strains, locus YPL240C, strain hsp82, active compounds read low 1.01 | S. cerevisiae deletion strains, locus YPL256C, strain CLN2, active compounds read low 0.968 | S. cerevisiae deletion strains, locus YPR119W, strain clb2, active compounds read low 1.05 | S. cerevisiae deletion strains, locus YPR141C, strain kar3, active compounds read low 1.02 | S. cerevisiae deletion strains, locus YPR163C, strain tif3, active compounds read low 1.03 | S. cerevisiae deletion strains, locus YPR167C, strain met16, active compounds read low 1.05 | S. cerevisiae deletion strains, strain wtn01, active compounds read low 1.03 | S. cerevisiae strains, strain wild type, active compounds read low 1.07
